Source: PubChem BioAssay
Active and inactive are the calls of the source. Unless noted, how the calls were made is not given here.

Assays:
[1] = system: Wnt5a (protein binding on small-molecule microarray); assay: small molecules binding Wnt5a protein – biophysical, small-molecule microarray, 635/667 nm fluorescence, primary screen (AID 1142); conditions: 635 nm fluorescence, higher = more signal;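 further: fluorescence read at 667 nm with signal to noise per printed feature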
[2] = ATP-based viability of Huh7 replicon cells – cell-based, CellTiter-Glo luminescence, basal, 48 h, cytotoxicity control for HCV replication inhibitor project, primary screen (AID 1143); conditions: higher = more signal, called active from +8 up or from −8 down;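 further: Huh7 hepatoma cells carrying a hepatitis C replication reporter with no stimulus; test concentration not given here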
[3] = Pseudomonas biofilm growth suppression – PAO1 strain, BacTiter-Glo luminescence, LB-PBS, primary screen (AID 1144); conditions: P. aeruginosa PAO1 biofilm, 12 h, higher = more signal
[4] = basal CRE-LacZ reporter activity in PC12 – cell-based, unstimulated, primary screen (AID 1145); conditions: no forskolin, luminescence, 4.5 h, higher = more signal, called active from +8 up or from −8 down
[5] = forskolin-driven CRE-LacZ activity in PC12 – cell-based, CRE-LacZ reporter, forskolin-stimulated, primary screen (AID 1146); conditions: luminescence, 4.5 h, higher = more signal, called active from +8 up or from −8 down;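 further: PC12 cells with 6xCRE LacZ reporter stimulated by forskolin 10 µM; beta-galactosidase reporter signal reflecting CREB driven transcription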
[6] = molecular target: Streptavidin (Streptomyces avidinii) (UniProt P22629); assay: compounds binding control protein streptavidin – biophysical, small-molecule microarray, 635/667 nm fluorescence, artefact control for SMM compound annotation, primary screen (AID 1147); conditions: higher = more signal;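 further: signal reflects streptavidin binding to arrayed compounds as a control protein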
[7] = probe aInhba binding on compound microarray – biochemical, small-molecule microarray, 635/667 nm fluorescence, primary screen (AID 1148); conditions: higher = more signal;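 further: score merges 667nm spot fluorescence with signal-to-noise for antibody binding to printed compounds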
Torsin-1A (Homo sapiens) [8] = molecular target: Torsin-1A (Homo sapiens) (UniProt O14656); assay: TOR1A wild-type binding on microarray – cell lysate, small-molecule microarray, lysate, 635/667 nm, primary screen (AID 1149); conditions: COS7 hTOR1A-WT lysate, 635 nm fluorescence, higher = more signal
Torsin-1A (Homo sapiens) [9] = molecular target: Torsin-1A (Homo sapiens) (UniProt O14656); assay: torsin A mutant lysate binding on microarrays – cell lysate, small-molecule microarray, COS7 lysate, 635/667 nm fluorescence, primary screen (AID 1150); conditions: COS7 hTOR1A mutant lysate, 635 nm fluorescence, higher = more signal;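 further: score pools 667 nm emission and signal to noise measuring lysate protein binding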
[10] = system: Sonic hedgehog protein (Shh); assay: Sonic hedgehog microarray binding compounds – biochemical, small-molecule microarray, 635/667 nm fluorescence, primary screen (AID 1151); conditions: 635 nm fluorescence, higher = more signal;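 further: Shh protein binding to compounds spotted on small-molecule microarray slides; score combines spot fluorescence intensity with signal-to-noise across triplicate slides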

Chain of Torsin-1A (Homo sapiens) (O14656 whole entry, looked up): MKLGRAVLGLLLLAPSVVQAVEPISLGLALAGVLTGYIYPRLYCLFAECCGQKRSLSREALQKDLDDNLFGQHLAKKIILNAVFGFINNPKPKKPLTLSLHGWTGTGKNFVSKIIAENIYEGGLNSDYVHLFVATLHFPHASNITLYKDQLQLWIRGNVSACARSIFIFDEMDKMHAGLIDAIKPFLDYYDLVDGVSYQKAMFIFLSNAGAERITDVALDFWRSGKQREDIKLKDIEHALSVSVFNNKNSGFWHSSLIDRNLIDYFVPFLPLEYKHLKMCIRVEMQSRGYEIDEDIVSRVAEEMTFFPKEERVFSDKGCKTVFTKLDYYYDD
Chain of Streptavidin (Streptomyces avidinii) (P22629 whole entry, looked up): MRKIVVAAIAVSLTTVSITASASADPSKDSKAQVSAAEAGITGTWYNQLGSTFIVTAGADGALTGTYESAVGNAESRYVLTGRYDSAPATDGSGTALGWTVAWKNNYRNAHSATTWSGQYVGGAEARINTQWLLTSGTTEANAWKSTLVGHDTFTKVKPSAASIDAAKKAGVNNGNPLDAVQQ

Compound	composite z-score [1]	z-score [2]	z-score [3]	z-score [4]	z-score [5]	composite z-score [6]	composite z-score [7]	composite z-score (Torsin-1A (Homo sapiens) [8])	composite z-score (Torsin-1A (Homo sapiens) [9])	composite z-score [10]
COC(=O)[C@@]1(Cc2ccc(OC)cc2)[C@H]2c3cc(C(=O)N4CCCC4)n(Cc4ccccn4)c3C[C@H]2CN1C(=O)c1ccccc1	0.782	-1.47 (inactive)	0.621 (inactive)	0.201 (inactive)	1.03 (inactive)	0.523	1.1	-0.367	1.05	-0.622
O=C1C2C=CC(C(O)c3ccc(F)cc3)N(Nc3ccccc3)C2C(=O)N1c1ccccc1 (stereo not given)	0.137	0.633 (inactive)	-0.686 (inactive)	-0.522 (inactive)	-0.49 (inactive)	0.0517	0.212	0.171	-0.27	-0.61
COc1ccc([Si](C)(C)[C@H]2[C@H](CCn3cc(CCO)nn3)O[C@@]3(C(=O)N(Cc4ccc(N5CCOC5=O)cc4)c4ccccc43)[C@@H]2C)cc1	-0.0483	-4.12 (inactive)	9e-05 (inactive)	0.469 (inactive)	-2.21 (inactive)	-0.0903	-0.0044	0.676	0.806	1.59
COC(=O)[C@]1(Cc2ccccc2N=[N+]=[N-])N=C(c2ccc(OCCCO)cc2)O[C@@H]1c1ccccc1N=[N+]=[N-]	-0.104	-5.35 (inactive)	0.337 (inactive)	2.85 (inactive)	-1.04 (inactive)	0.105	-0.0762	-1.45	0.283	0.765
COC(=O)C(CC#Cc1ccc2c(c1)[C@]1(C(=O)N2)[C@H](C(=O)NC[C@H](O)c2ccccc2)[C@H]2C(=O)O[C@H](c3ccccc3)[C@H](c3ccccc3)N2[C@@H]1c1ccc(OCCO)cc1)C(=O)OC	1.08	-1.02 (inactive)	-0.419 (inactive)	0.0653 (inactive)	-0.291 (inactive)	2.55	0.859	1.69	1.09	1.6
COc1cc(C(O)C2C=CC3C(=O)N(c4ccccc4)C(=O)C3N2Nc2ccc(C#N)cc2)cc(OC)c1OC (stereo not given)	0.537	0.616 (inactive)	-0.201 (inactive)	0.426 (inactive)	0.238 (inactive)	1.66	0.201	0.249	0.204	0.117
O=C1O[C@@H](c2ccccc2)[C@@H](c2ccccc2)N2[C@@H](c3ccccc3OCCO)[C@]3(C(=O)Nc4ccc(C#CC5(O)CCCCCC5)cc43)[C@@H](C(=O)Nc3nc4ccccc4s3)[C@H]12	0.555	-5 (inactive)	0.207 (inactive)	0.224 (inactive)	0.474 (inactive)	1.22	-0.0195	0.711	0.659	0.902
COC(=O)[C@@]1(Cc2ccccc2)N=C(c2ccc(OCCCO)cc2)O[C@H]1c1ccccc1N=[N+]=[N-]	0.805	-4.03 (inactive)	-0.0344 (inactive)	2.95 (inactive)	-1.52 (inactive)	-1.09	0.25	3.85	3.84	2.07
Cc1ccc(S[C@]2(C(=O)NCC(C)C)CC(=O)N(Cc3ccccc3)[C@@H]2c2ccc(CO)cc2I)cc1	0.185	-2.48 (inactive)	0.229 (inactive)	0.856 (inactive)	1.27 (inactive)	0.176	0.0422	0.298	0.835	2.21
CC(C)=CCCC(C)=CC(O)C1C=CC2C(=O)N(c3ccccc3)C(=O)C2N1Nc1ccccc1 (stereo not given)	0.744	0.311 (inactive)	-0.786 (inactive)	0.819 (inactive)	1.7 (inactive)	2.04	0.596	0.0777	0.253	0.0068
O=C(CS)NCCCCCCNC(=O)[C@H]1C[C@H]2C(=O)N3CCC[C@H]3C(=O)N2[C@H]1c1cccc(OCCO)c1	0.35	-0.521 (inactive)	-0.357 (inactive)	0.549 (inactive)	0.581 (inactive)	0.359	-0.0917	0.536	1.31	1.52
CCCCC=C[C@@H](NC(=O)c1ccc(C(=O)OC)cc1)c1ccccc1	0.301	-2.79 (inactive)	0.806 (inactive)	-0.185 (inactive)	1.11 (inactive)	0.994	0.143	-0.225	0.241	0.185
O=C1C2C=CC(C(O)c3ccc(-c4ccccc4)s3)N(n3cnnc3)C2C(=O)N1Cc1ccccc1 (stereo not given)	-0.18	-0.291 (inactive)	-0.669 (inactive)	0.481 (inactive)	0.288 (inactive)	-0.116	-0.0087	-0.412	-0.468	-0.683
CC(C)(C)N1CC=CC23O[C@@H]4/C=C\CCCOC(=O)C4[C@H]2C(=O)N(CCO)[C@@H]3C1=O (stereo not given in full)	0.501	0.0369 (inactive)	-0.647 (inactive)	-0.492 (inactive)	-0.533 (inactive)	-0.801	-0.416	-0.769	-0.875	-0.131
CCOc1cc(C(O)C2C=CC3C(=O)N(c4ccccc4)C(=O)C3N2Nc2ccc([N+](=O)[O-])cc2)ccc1O (stereo not given)	-0.0182	-1.04 (inactive)	-0.222 (inactive)	2.28 (inactive)	0.507 (inactive)	0.439	-0.101	-0.431	0.196	-0.231
COCCOC(=O)N1C(=O)[C@@]2(c3cc(C#CCNC(N)=O)ccc31)[C@H](C(=O)N1CCN(c3ncccn3)CC1)[C@H]1C(=O)O[C@H](c3ccccc3)[C@H](c3ccccc3)N1[C@@H]2c1ccccc1OCCO	0.518	-1.32 (inactive)	-0.94 (inactive)	-0.141 (inactive)	-0.44 (inactive)	0.605	0.0184	0.223	0.416	0.692
CC(C)(C)OC(=O)CC[C@]1(C(=O)N2CCCCC2)N=C(c2ccc(OCCCO)cc2)O[C@H]1c1ccccc1N=[N+]=[N-]	0.556	-2.48 (inactive)	0.043 (inactive)	1.43 (inactive)	-1.57 (inactive)	1.87	0.813	0.569	2.11	0.837
O=C1O[C@H](c2ccccc2)[C@H](c2ccccc2)N2[C@H]1[C@@H](C(=O)NC[C@H](O)c1ccccc1)[C@]1(C(=O)Nc3ccc(C#CCCO)cc31)[C@H]2c1ccc(O)cc1	-0.11	-4.32 (inactive)	-1.16 (inactive)	-0.329 (inactive)	0.0393 (inactive)	-1.11	0.295	-0.596	-1.36	-0.606
COc1ccc(C#Cc2ccc3c(c2)[C@]2(C(=O)N3)[C@H](c3ccc(O)cc3)N3[C@H](c4ccccc4)[C@H](c4ccccc4)OC(=O)[C@H]3[C@@H]2C(=O)N2CCCCCCC2)cc1	1.12	-3.96 (inactive)	-1.42 (inactive)	0.0653 (inactive)	-0.648 (inactive)	1.9	1.43	1.55	1.43	2.09
Cc1ccccc1C(O)C1C=CC2C(=O)N(C)C(=O)C2N1N1CCCCC1 (stereo not given)	0.343	0.896 (inactive)	0.46 (inactive)	-0.133 (inactive)	-0.0415 (inactive)	1.24	0.462	0.851	0.696	0.0488
Cc1cc(C)c(C(O)C2C=CC3C(=O)N(C)C(=O)C3N2Nc2ccccc2)c(C)c1 (stereo not given)	0.701	1.06 (inactive)	0.3 (inactive)	0.246 (inactive)	-0.354 (inactive)	0.66	1.55	0.405	0.738	-0.0207
CC(C)OC(=O)CC(=O)CC(O)c1ccc(C#N)cc1 (stereo not given)	-0.0818	-1.68 (inactive)	-0.577 (inactive)	-0.583 (inactive)	-1.27 (inactive)	-0.425	0.0816	2.11	2	-0.305
CC(C)N1C(=O)c2ccccc2[C@@H](C(=O)NCCCN(C)C)[C@@H]1c1ccc(CO)cc1	-0.0882	-0.921 (inactive)	-0.282 (inactive)	-0.116 (inactive)	-0.0135 (inactive)	-0.418	0.0633	-0.0795	-0.0729	-0.589
C=C[C@H](COC(C)=O)N(Cc1ccc(OC(C)=O)c(OC)c1)S(=O)(=O)c1ccc(Br)cc1	0.714	-2.08 (inactive)	-0.569 (inactive)	0.195 (inactive)	-1.9 (inactive)	1.12	0.0219	1.85	2.14	1.75
O=C(O)[C@H]1C[C@H]2C(=O)NCC(=O)N2[C@H]1c1ccc(O)cc1	-0.0071	-0.283 (inactive)	-0.642 (inactive)	-0.13 (inactive)	-0.108 (inactive)	-0.54	-0.168	0.562	-0.0135	0.751
NCCCCCCNC(=O)[C@H]1C[C@H]2C(=O)NCC(=O)N2[C@H]1c1cccc(OCCO)c1	0.363	0.0443 (inactive)	0.0567 (inactive)	-0.675 (inactive)	-0.405 (inactive)	0.485	-0.128	1.16	0.872	1.61
O=C(CS)NCCCCCCNC(=O)[C@H]1C[C@H]2C(=O)NCC(=O)N2[C@H]1c1ccc(O)cc1	-0.319	0.0181 (inactive)	-0.333 (inactive)	0.692 (inactive)	0.551 (inactive)	-0.406	-0.188	-0.21	-0.14	0.518
COc1ccc(CCN2C(=O)[C@@]3(Cc4ccccc42)c2ccccc2C(=O)N(Cc2ccccc2Cl)[C@H]3c2ccc(CO)cc2)cc1	-0.0887	-1.7 (inactive)	-0.456 (inactive)	0.558 (inactive)	0.131 (inactive)	-0.343	-0.0403	-0.921	-0.77	-0.801
CC(C)CNC(=O)[C@@]1(c2ccc([N+](=O)[O-])cc2)CC(=O)N(CC23CC4CC(CC(C4)C2)C3)[C@@H]1c1ccc(CO)cc1I	0.777	-4.95 (inactive)	-0.266 (inactive)	0.145 (inactive)	1.07 (inactive)	0.574	0.11	0.283	0.578	2.02
